High-throughput results as filed in PubChem BioAssay.
D1 PAM = enhances dopamine response at the human D1 receptor. HEK293 TREx D1 cells, calcium flux, dopamine EC20 potentiation. P21728. potentiation, % at 10 µM. actives 0.036% (n = 360,000). AID 504651; in the data active = potentiation above about 30%
Target sequence (P21728 whole entry, looked up): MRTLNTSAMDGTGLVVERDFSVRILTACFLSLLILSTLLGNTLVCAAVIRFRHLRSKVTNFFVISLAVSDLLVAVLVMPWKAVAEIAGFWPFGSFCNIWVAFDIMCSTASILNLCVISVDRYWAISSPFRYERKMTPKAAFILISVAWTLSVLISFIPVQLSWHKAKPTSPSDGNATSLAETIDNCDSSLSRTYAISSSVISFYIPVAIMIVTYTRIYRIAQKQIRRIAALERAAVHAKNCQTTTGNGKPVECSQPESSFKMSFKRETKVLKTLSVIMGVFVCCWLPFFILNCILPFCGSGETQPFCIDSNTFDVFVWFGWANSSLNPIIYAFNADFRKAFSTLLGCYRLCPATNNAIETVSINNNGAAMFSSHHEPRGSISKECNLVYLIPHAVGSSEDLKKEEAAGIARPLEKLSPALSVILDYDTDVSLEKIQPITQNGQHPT
D1 ag = human D1 receptor agonism. P21728. HEK293 T-REx D1 cells, calcium flux, agonist mode. activation, % at 2 µM. actives 1% (n = 360,000)
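Tetracycline-induced HEK293 TREx D1 cells, force-coupled to calcium signalling, were dye-loaded with a no-wash calcium kit. Compound was pin-added after a 10 s baseline. Fluorescence was read kinetically at 1 cycle/s for 180 s, with calcium rises flagged as agonism.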
TRHR agonist = agonists of human TRH receptor; activation, % at 2 µM; actives 0.18% (n = 360,000); P34981; TRHR cells, calcium flux fluo-8, FDSS agonist mode
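TRHR-expressing cells loaded with fluo-8 calcium dye; 23 nL library compound pin-transferred, kinetic FDSS fluorescence (Ex 480/Em 530) recorded about 180 s for agonist-induced calcium release, before a 10 nM TRH EC20 addition for potentiator mode.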
TRHR enhancer = allosterically enhances the human TRH receptor; TRHR cells, fluo-8 calcium fluorescence, EC20 TRH enhancement; enhancement, % at 2 µM; actives 0.66% (n = 360,000); in the data active = enhancement above about 30%
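TRHR-expressing cells loaded with fluo-8 calcium dye were read kinetically (ex 480/em 530) during compound addition, then stimulated with an EC20 of TRH (10 nM final). Enhancement of the Gq-mediated intracellular calcium response was scored.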
D1 antag = blocks dopamine activation of the human D1 receptor; P21728; HEK293 TREx D1 cells, calcium flux, dopamine EC80; hits give low values; activity change, negative = inhibition, % at 10 µM; actives 3.2% (n = 360,000); AID 504652; in the data active = activity change below about -30%
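Cells carrying a force-coupled, tetracycline-inducible human D1 receptor report calcium flux. Each well gets a 10 s baseline, compound with 180 s monitoring, then an EC80 dopamine stimulus with a second 180 s kinetic read.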
Each line names hits and unclear results; the compound was inactive in the other large screens; ! = not confirmed by another sample. Only some compounds are listed: those with a hit (about 4.7% of all), similar ones and a draw of the others. Rule as the data show it, unless noted: active = activation above about 30%; inactive = the rest.

O=C1c2ccccc2C(O)N1c1ccc(Cl)cc1 (configuration not stated)	none
O=C(NCc1ccc2c(c1)OCO2)c1nc(S(=O)(=O)Cc2ccccc2)ncc1Cl	none
CCSc1nc2c([nH]c3ccccc32)c(=O)n1-c1ccc(F)cc1	none
CCOc1ccc(C(=O)/C=C/c2ccc(SC)cc2)cc1	D1 antag -30.2
CCN(CC)CCNC(=O)c1ccc(NC(=O)c2cn(-c3ccccc3)nc2-c2cccs2)cc1	D1 antag -80.5
O=[S+]([O-])(c1ccc2c(c1)OCCO2)N1CCN([S+](=O)([O-])c2c(F)cc(Br)cc2F)CC1	none
O=C(NCc1ccncc1)C(F)(F)C(F)(F)C(=O)NCc1ccncc1	D1 antag -43
O=c1/c(=C/c2ccc(O)cc2)sc2n1CCCN=2	none
CN(C)c1cccc(C(=O)Nc2ccc(-c3nc4ccccc4s3)cc2)c1	none
Cc1nn(C)c(NC(=O)c2ccc([N+](=O)[O-])cc2)c1Cl	none
CCc1ccc(NC(=O)c2nc(S(=O)(=O)Cc3ccccc3)ncc2Cl)cc1	D1 antag -64.0
CCc1ccc(NC(=O)c2sc3nc(C)c(C(=O)Nc4ccc(C)cc4C)c(-c4ccco4)c3c2N)cc1	D1 ag 45.7
Cn1c(NCCCCO)nc2c1c(=O)n(Cc1ccc(Cl)cc1)c(=O)n2C	D1 antag -33
O=c1cc(O)sc2ccccc12	D1 ag 40
CN1/C(=C\C=C(/C#N)C(=O)Nc2ccccc2F)C(C)(C)c2ccccc21	D1 ag 277, TRHR agonist 114
CCOC(=O)C(Cc1cc(C(C)=O)ccc1OC(C)C)C(=O)OCC	D1 antag -34
Cc1ccc(S(=O)(=O)N(C)c2ccc3sc(C)nc3c2)cc1	TRHR enhancer 38
CN(CC(=O)Nc1ccc(N2CCOCC2)cc1)C(=O)c1cc(F)c(F)cc1Cl	D1 antag -41.9
CC(NC(=O)c1cc(-c2ccc(Cl)cc2)on1)c1ccccc1 (configuration not stated)	none
Cc1cc2c(cc1NS(=O)(=O)c1ccc(NC(=O)CC(C)C)cc1)n(C)c(=O)c(=O)n2C	none
CC(C)NC(=O)c1ccccc1NS(=O)(=O)c1ccc(Br)s1	none
CCOC(=O)C1CCCN(C2=NC(=O)/C(=C/c3ccc(OC)cc3)S2)C1 (configuration not stated)	none
COc1ccc(OC)c(NC(=O)COC(=O)c2n[nH]c3ccccc23)c1	D1 antag -39 (no result: D1 PAM)
CN(C(=O)c1ccc2c(c1)N(Cc1ccc(F)cc1)C(=O)c1ccccc1S2(=O)=O)C1CCCCC1	none
Cc1ccc(C2CCN(C(=O)Nc3ccccc3)C2)cc1 (configuration not stated)	none
CCN(CC)CCOC(=O)c1ccc(NC(=O)CCCN2C(=O)S/C(=C/c3ccc(OC)cc3)C2=S)cc1	D1 antag -65
COc1ccc(-c2[nH]ncc2/C=N\NS(=O)(=O)c2ccc(Cl)cc2)cc1	D1 antag -41.7
O=C(CNC(=O)c1ccccc1)N[C@H](C(=O)Nc1cc(C(F)(F)F)ccc1Cl)c1ccccc1	none
CCOC(=O)CC1(NC(=O)c2cc(COc3ccc(F)c(F)c3)on2)CCCCC1	D1 ag 31
CCc1ccc(-c2cn3c(n2)sc2cc(C(=O)NCCC4=CCCCC4)ccc23)cc1	none
CCOc1ccc(NC(=S)NC(=O)c2c(Cl)c(C)nn2C)c([N+](=O)[O-])c1	none
COc1cc2[nH]c(=O)n(Cc3ccc(C(=O)N4CCN(c5cccc(C)c5C)CC4)cc3)c(=O)c2cc1OC	none
O=C(/C=C/c1ccccc1)NCCSCc1ccccc1Cl	D1 antag -32
O=C(Nc1cccc(O)c1)c1cc(-c2ccccc2Cl)on1	D1 antag -36.4
CCN1CCN(CCNC(=O)CCc2c(C)c3c(C)nn(-c4ccccc4)c3n(C)c2=O)CC1	D1 antag -46
N#C/C(=C(/O)c1ccc2c(c1)OCO2)c1nc2cc(C(F)(F)F)ccc2s1	D1 antag -41.2
Cc1ccccc1NC(=O)Nc1ccccc1C(=O)NCc1ccccc1	none
Cc1ccc(OCCN2CCN(c3nc(NCc4ccco4)c4ccccc4n3)CC2)cc1	D1 antag -33
N#Cc1nc(Nc2cccc([N+](=O)[O-])c2)nc(NC2CCCC2)n1	none
CC(=O)[C@@]1(O)CC[C@H]2[C@@H]3C[C@H](C)C4=CC(=O)C=C[C@]4(C)[C@@]3(F)[C@@H](O)C[C@@]21C	D1 antag -59.3
CCOC(=O)CN1C(=O)S/C(=C/c2ccc3c(c2)n(C)c(=O)n3C)C1=O	none
CCOc1ccc(NC(=O)CN(C)C(=O)c2ccc(=O)[nH]c2)cc1OCC	D1 antag -77.3
CCOC(=O)c1c(C)oc2nc(C)nc(Nc3ccc(C)c(Cl)c3)c12	none
Cc1ccc(S(=O)(=O)Oc2ccc(/C=C3/C(=N)N4C(=NC3=O)SN=C4S(C)(=O)=O)cc2)cc1	none
CCCCNC(=O)/C(=C\c1ccc([N+](=O)[O-])o1)NC(=O)c1ccccc1	D1 antag -39
CCCN1C2CCCC1CC(NC(=O)c1ccccc1OC)C2 (configuration not stated)	none
Cc1ccccc1C(=O)N1CCc2ccccc2C1	D1 ag 49
Cc1ccc2c(C(=O)CN3CCC4(CC3)OCCO4)c(C)[nH]c2c1	none
CCOC(=O)CN1C(=O)C(=O)N(Cc2c(Cl)cccc2Cl)C1=O	none
CCOc1ccc(CCNC(=O)COC(=O)c2ccc(C)c([N+](=O)[O-])c2)cc1OCC	D1 antag -47
Cc1ccccc1OCCCCn1c(CO)nc2ccccc21	none
O=C(NCCc1ccccc1)c1ccc(Nc2nc3ccccc3n3nnnc23)cc1	none
C/C=C/C(=O)Nc1cccc(C2=NOC3(C2)C[C@H](C(N)=O)N(C(=O)/C=C/C)C3)c1 (some centres not stated)	D1 antag -41.8
Nc1c(Cl)cc(C2=NCCn3nc4cc([N+](=O)[O-])ccc4c32)cc1Cl	none
C=CCOC(=O)/C(=C/c1ccco1)NC(=O)/C=C/c1ccccc1	none
NCCc1cnc[nH]1	D1 ag 53!
